This is a sample that favours compounds with a hit; in the whole collection about 3.2% have one here.
PLK1 PBD inh: blocks phosphopeptide binding to human PLK1 polo-box domain; P53350; Plk1 PBD binding of FITC phosphopeptide, fluorescence polarization; Potency, µM, for inactives: max response, negative = inhibition, hits mostly inhibitors; hit rate 2.8% among 360,000; also: potency is read from the fitted curve at half-maximal effect; series mostly up to about 57 µM; nearly all actives have a fitted effect of over 65% in size
USP1 inh: USP1/UAF1 (human) deubiquitinase inhibition | O94782 | recombinant USP1/UAF1, Ub-Rhodamine cleavage fluorescence | Potency, µM (top dose mostly 57.1 µM), for inactives: at the highest dose activity change, negative = inhibition, most hits filed as inhibitors | hit rate 0.23% among 390,000 | AID 743255; also: potency is read from the fitted curve at half-maximal effect; nearly all actives have a fitted effect of over 60% in size
Target sequence (O94782 whole entry, looked up): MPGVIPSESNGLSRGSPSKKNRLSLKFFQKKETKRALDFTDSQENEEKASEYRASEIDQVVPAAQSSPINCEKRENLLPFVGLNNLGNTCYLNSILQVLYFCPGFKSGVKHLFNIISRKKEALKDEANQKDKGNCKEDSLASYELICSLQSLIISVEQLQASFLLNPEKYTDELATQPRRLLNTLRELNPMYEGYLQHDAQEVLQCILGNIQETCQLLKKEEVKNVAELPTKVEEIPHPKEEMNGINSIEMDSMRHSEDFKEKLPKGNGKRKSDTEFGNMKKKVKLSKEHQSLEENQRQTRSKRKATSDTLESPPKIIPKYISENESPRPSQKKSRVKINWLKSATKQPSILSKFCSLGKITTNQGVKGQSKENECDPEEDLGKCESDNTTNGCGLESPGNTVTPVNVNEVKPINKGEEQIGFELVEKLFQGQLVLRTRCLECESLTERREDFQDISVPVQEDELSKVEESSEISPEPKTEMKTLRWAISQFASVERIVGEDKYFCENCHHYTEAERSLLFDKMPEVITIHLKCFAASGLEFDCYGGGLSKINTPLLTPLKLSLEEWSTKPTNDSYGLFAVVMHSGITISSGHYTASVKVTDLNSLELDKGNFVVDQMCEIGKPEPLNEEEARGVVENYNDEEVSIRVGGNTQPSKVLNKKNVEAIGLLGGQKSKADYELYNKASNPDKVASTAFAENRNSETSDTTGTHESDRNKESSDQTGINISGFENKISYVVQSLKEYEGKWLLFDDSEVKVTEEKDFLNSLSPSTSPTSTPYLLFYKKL
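Step one: compound is pinned into 1nM USP1/UAF1 in HEPES pH 7.8 buffer with TCEP. Step two: 15 min room-temperature incubation. Step three: Ub-Rho (150nM final) starts cleavage, tracked by fluorescence over six one-minute reads.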
VDR inhibitor: blocks the human vitamin D receptor | AID 504847 | VDR-SRC2-3 peptide fluorescence polarization, 2 h | hit rate 0.93% among 400,000 | Potency, µM, for inactives: max response, negative = inhibition, hits mostly inhibitors; also: potency is read from the fitted curve at half-maximal effect
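VDR–SRC2-3 interaction, FP format. Cmpds 23 nl via pintool, brief spin, 2 h ambient incubation.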
USP2a inh: blocks human ubiquitin-specific protease USP2a | O75604 | USP2 core, Ub-CHOP2 coupled fluorogenic reporter, 485/531 | Potency, µM (series often up to 38.3 µM), for inactives: top-dose activity change, negative = inhibition, most hits filed as inhibitors | hit rate 0.01% among 330,000 | AID 463254;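 also: potency is read from the fitted curve at half-maximal effect; plate controls were DMSO wells for no effect and full inhibition by NEM control for full effect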
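USP2 core (10nM final) preincubated 30min RT with compound in 20mM Tris-HCl pH 8.0, 2mM CaCl2, 2mM beta-mercaptoethanol, 0.05% CHAPS; 25nM Ub-CHOP2 plus 25nM reporter substrate added, fluorescence (Ex485/Em531) read after 60min.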
GALK inh: blocks human galactokinase activity | P51570 | Purified GALK, Kinase-Glo residual ATP luminescence | Potency, µM (highest dose often 57.5 µM), for the others: at the highest dose activity change, negative = inhibition, actives largely listed as inhibitors | hit rate 0.007% among 270,000; also: potency is read from the fitted curve at half-maximal effect
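The enzyme phosphorylates galactose (100 uM) using ATP (35 uM); inhibition is detected as higher residual ATP, quantified by bioluminescence after 1 h reaction at room temperature, pH 8.0.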
FBPA coupling cs: counter-screen for Giardia aldolase inhibitors: coupling enzyme system | AID 2472 | activity change, negative = inhibition, % at 58.2 µM, hits read low | coupling enzyme system counterscreen, AmpLite Red fluorescence | hit rate 0.67% among 290,000; in the data active = activity change below about -30%
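Counterscreen lacking aldolase: glyceraldehyde-3-phosphate coupling-enzyme reagent preincubated 10 min at RT with compound (at 57.5 uM final), then substrate/coupling system with AmpLite Red added; fluorescence read at 525/598 nm after 20 min RT.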
* hit, by the source's call; ? = inconclusive; . = not tested or not shown; ! = not confirmed by another sample. Unless noted, calls follow the shape of the dose curve; as a rule, active = well fitted curve in the direction sought with a large enough effect; inconclusive = small, poorly fitted or top-dose-only effect, or another doubt; inactive = no such curve, though single readings can be large; an effect the other way counts as inactive or inconclusive. Unless noted, % is scaled to controls: 0 for no effect and ±100 for the full control effect.

SMILES	PLK1 PBD inh	USP1 inh	VDR inhibitor	USP2a inh	GALK inh	FBPA coupling cs
O=C(COC(=O)c1ccccc1)Nc1ncc([N+](=O)[O-])s1	21µM*	-8%	-25%	0%	.	.
CC(=O)C[C@@H]1OC[C@H](Cc2ccccc2)N1S(=O)(=O)c1ccc(C)cc1	-4%	.	.	.	.	.
C=C(C)CSc1cc(C)c(C#N)c2nc3ccccc3n12	27µM*	-14%	-17%	3%	-3%	-14
CC(=O)Nc1ccc(C(=O)CSc2nc3ccccc3n2CC(=O)N2CCCC2)cc1	?	-6%	79µM*	0%	1%	2
O=C(CCN1C(=O)/C(=C\c2ccccc2Cl)SC1=S)Nc1cccnc1	-11%	-23%	-27%	1%	-5%	-1
C(=Cc1cccnc1)c1ccncc1	0%	-16%	16%	.	.	.
Cc1ccc(OC(=O)N(C)C[C@H]2OCc3cn(nn3)CCCC(=O)N([C@H](C)CO)C[C@@H]2C)cc1	8%	-14%	.	.	.	.
COC1OC(COC(=O)c2ccccc2)C(OC(=O)c2ccccc2)C1OC(=O)c1ccccc1 (centres undefined)	-7%	-15%	18%	-11%	-2%	-2
O=C(CN1C2=NCCCN2c2ccccc21)c1cccc(Br)c1	24µM*	-12%	?	3%	3%	6
Cn1c(CCC(=O)O)nc2cc(S(=O)(=O)N3CCCCC3)ccc21	27µM*	-21%	?	-2%	.	.
O=C(NCc1ccc(Cl)cc1)c1cc(-c2ccc(F)cc2)on1	.	-22%	1%	.	.	.
COc1ccc2cc(CO)c(Cl)nc2c1	6.7µM*	-10%	-15%	7%	-1%	0
CC1=CC(=O)c2ccccc2C1=O	-2%	?	3.5µM*!	2%	6%	-33*!
Cc1cc(C#N)c(C)n1-c1cc(S(=O)(=O)N2CCOCC2)ccc1N1CCCC1	21µM*	-8%	?	.	-3%	-1
Cc1ccc(Sc2cc(NCCCO)c([N+](=O)[O-])c3nonc23)cc1	24µM*	-26%	?	9%	-2%	-23
COc1cc(O)c(C(=O)c2ccccc2)cc1O	.	.	?	.	.	-47*
Cn1nc(CC(=O)Nc2ccc3c(c2)OCCO3)c2ccccc2c1=O	-4%	-8%	-3%	3%	-6%	-1
Cc1ccc(CCNC(=O)c2cc3sccc3n2Cc2ccc(C)cc2)cc1	.	?	13%	.	.	.
O=C1/C(=C/c2ccccc2)CCC1C1CCCC1 (centres undefined)	-18%	-2%	2%	1%	.	1
CCCc1cc(=O)oc2cc(C)cc(OCC(=O)Nc3ccc(S(N)(=O)=O)cc3)c12	-9%	-2%	-23%	2%	-1%	.
CCC(C)C(=O)Nc1cc(OC)c(OC)cc1C(=O)O (centres undefined)	0%	-12%	12%	0%	-1%	-8
Cc1ccc2cc3c(NC(=O)c4cccnc4)nn(C)c3nc2c1	-7%	-14%	-4%	-1%	-1%	4
COc1ccc(Cn2c(=O)sc3ccccc3c2=O)cc1	-16%	-18%	-4%	-1%	4%	6
CCCCn1c(SCc2ccc(Cl)cc2)nc2c1c(=O)[nH]c(=O)n2C	21µM*	-9%	89µM*	1%	-3%	2
COc1ccccc1-n1cc(CN2CCN(C3CCCCC3)C(CCO)C2)cn1 (centres undefined)	-8%	-4%	-10%	4%	3%	0
SMILES	PLK1 PBD inh	USP1 inh	VDR inhibitor	USP2a inh	GALK inh	FBPA coupling cs
OC1CN=C2CCCc3c2n(c2ccc(Cl)cc32)C1 (centres undefined)	-29%	-13%	-9%	4%	-1%	1
COc1ccc(NC(=O)CCl)cn1	.	.	.	0%	-2%	-40*
O=C(O)CN1C(=O)/C(=C/C=C/c2ccccc2)SC1=S	?	-23%	-10%	7%	-5%	10
C/C(C/C(C)=C1/SC(=S)NC1=O)=C1\SC(=S)NC1=O	19µM*	?	?	2%	-19%	11
O=S(=O)(c1cccc(-c2n[nH]c(=S)o2)c1)N1CCOCC1	27µM*	-6%	-14%	0%	10%	6
CC(C)n1nnnc1SCC(=O)c1ccc2c(c1)OCCO2	30µM*	0%	4%	2%	-2%	0
O=C(CSc1ncc(C(F)(F)F)cc1Cl)N1CCN(S(=O)(=O)c2ccc3ccccc3c2)CC1	24µM*	-20%	?	-1%	-1%	-1
COCCNC(=O)C1(C)CCCN(CCC(=O)c2ccc(Br)cc2)C1 (centres undefined)	9.5µM*	.	.	.	.	.
CC1(C)CC2(CC(c3ccccc3F)c3ccc(O)c(O)c3O2)NC(=S)N1 (centres undefined)	19µM*	-4%	22%	-1%	6%	-5
O=C1NC(=S)SC1=Cc1ccc(F)cc1	-12%	-2%	-1%	.	.	.
COc1ccc(OC)c(C2=NS(=O)(=O)N(C)C(C(=O)Nc3ccc(C(C)=O)cc3)=C2)c1	30µM*	?	-19%	2%	0%	-2
O=C(c1cc(F)ccc1F)C1CCCN(Cc2cccn2-c2ccccn2)C1 (centres undefined)	-16%	5%	-5%	1%	3%	0
Cc1cc(Cl)ccc1NNC(=O)c1c(C)noc1C	?	-15%	?	0%	.	0
Cc1ccc(/C=C2/C(=O)N(c3ccccc3)C(=S)N2C)o1	-28%	-8%	79µM*	1%	0%	-11
COc1ccccc1CNc1nc(SC)ncc1CO	7%	-22%	-16%	2%	.	4
Cc1ccc(C(=O)Nc2nc(-c3ccccn3)cs2)cc1S(=O)(=O)N1CCOCC1	7.5µM*	?	79µM*	-1%	.	.
Cc1cccc(NC(=S)N/C(=N/S(=O)(=O)c2ccccc2)c2ccccc2)c1	24µM*	-1%	89µM*!	-1%	-3%	5
O=C(NC(=S)N1CCOCC1)C12CCC3CC(CC(C3)C1)C2	30µM*	0%	-4%	0%	2%	-1
O=C(NN1C(=O)C2C3C=CC(C3)C2C1=O)C(O)c1ccccc1 (centres undefined)	-1%	-17%	-5%	1%	8%	-13
CCOC(=O)c1c(N)sc(C(=O)OC)c1C	30µM*	-4%	-27%	-2%	2%	0
Cc1cccc(OCC(=O)Nc2ccc(N3CCN(C(=O)c4ccccc4)CC3)cc2)c1	-7%	-20%	0%	0%	2%	0
